Screening data: PubChem BioAssay, National Center for Advancing Translational Sciences (NCATS)
Tb PFK inh-1 – qHTS Assay to Find Inhibitors of T. brucei phosphofructokinase | ATP-dependent 6-phosphofructokinase (Trypanosoma brucei brucei), O15648 | T. brucei PFK, ADP-Glo luminescence | Potency, µM (highest dose often 57.5 µM), without a hit: at the top dose activity, negative = inhibition, most hits filed as inhibitors | 0.17% of 330,000 active | AID 485367, 2010;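 further: 0% = uninhibited 1x PFK enzyme wells and -100% = no-enzyme wells; nearly all actives have a fitted effect of over 60% in size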
Target sequence (O15648 whole entry, looked up): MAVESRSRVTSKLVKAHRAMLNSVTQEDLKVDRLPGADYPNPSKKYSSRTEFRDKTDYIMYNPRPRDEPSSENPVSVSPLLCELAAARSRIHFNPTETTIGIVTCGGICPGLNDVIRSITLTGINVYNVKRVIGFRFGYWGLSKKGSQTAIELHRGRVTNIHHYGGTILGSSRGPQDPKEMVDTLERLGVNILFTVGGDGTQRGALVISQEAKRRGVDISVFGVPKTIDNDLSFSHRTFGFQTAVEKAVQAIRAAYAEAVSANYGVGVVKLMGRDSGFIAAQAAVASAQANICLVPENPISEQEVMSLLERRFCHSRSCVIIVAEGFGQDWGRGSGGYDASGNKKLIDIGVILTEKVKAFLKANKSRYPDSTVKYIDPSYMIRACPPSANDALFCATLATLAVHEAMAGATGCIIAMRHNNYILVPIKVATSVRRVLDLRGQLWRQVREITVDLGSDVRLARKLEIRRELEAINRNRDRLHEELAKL
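Activity is normalized to no-enzyme wells (full inhibition) and 1.25 nM enzyme wells (no inhibition). Reaction: 0.5 mM F6P, 0.1 mM ATP, 45 min RT, ADP-Glo luminescence; concentration-response curves fitted and classed by quality.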
Pin1 inh – qHTS Assay to Find Inhibitors of Pin1 | Peptidyl-prolyl cis-trans isomerase NIMA-interacting 1 (Homo sapiens), Q13526 | Pin1 FP peptide displacement, HiFluor488, 10 min | Potency, µM (titrated, usually from 115 µM), for the others: at the highest dose activity, negative = inhibition, usual class: inhibitors | 0.009% of 390,000 active | AID 504891, 2011; active means well fitted inhibition curve with a large enough effect in the polarisation, with a control signal flat, not every such curve was filed as active; inconclusive means small, poorly fitted or top-dose-only effect, or effect the other way, or a change in a side signal; inactive means no such curve, though single readings can be large or run the other way; the % refers to the polarisation; further: on the % scale 0 is the no-effect control and ±100 the full control effect
GLP1R ag – qHTS of GLP-1 Receptor Agonists; Glucagon-like peptide 1 receptor (Homo sapiens), P43220; HEK293 GLP-1R CRE-luciferase, luminescence, 4-6 h; cells express a hypersensitive GLP-1R form; Potency, µM (top dose mostly 45.6 µM), for inactives: top-dose activation, most hits filed as activators; 0.007% of 380,000 active; AID 624172, 2012; further: % of control where 0% means no effect
GLP1R inv ag – qHTS of GLP-1 Receptor Inverse Agonists (Inhibition Mode); Potency, µM (series often up to 38.3 µM), for inactives: at the top dose activity change, negative = inhibition, hits mostly inhibitors; 1.6% of 410,000 active; Glucagon-like peptide 1 receptor (Homo sapiens), P43220; AID 624417, 2012; HEK293 GLP-1R CRE-luciferase, luminescence, 24 h; GLP-1R form is constitutively active; further: on the % scale 0 is the no-effect control and ±100 the full control effect; nearly all actives have a fitted effect of over 55% in size
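Readout was luciferase luminescence, measured 12 min after detection reagent at room temperature. Beforehand, GLP-1R reporter HEK293 cells had sat 12 h, then received compounds for 24 hr at 37 deg C.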
Tb PGK inh – qHTS Assay to Find Inhibitors of Phosphoglycerate Kinase; 0.043% of 380,000 active; Phosphoglycerate kinase, glycosomal (Trypanosoma brucei brucei), P07378; PGK/GAPDH coupled, Kinase-Glo luminescence, 60 min; Potency, µM (doses to about 57.5 µM), inactives show at the highest dose activity change, negative = inhibition, hits mostly inhibitors; AID 602233, 2012; further: on the % scale 0 is the no-effect control and ±100 the full control effect; nearly all actives have a fitted effect of over 60% in size
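Luminescent ATP detection (Kinase-Glo Plus) follows a 60-minute room-temperature incubation, with wells lacking PGK as controls. Buffer: 100 mM TEA (pH 7.6), 5 mM MgCl2, 0.01% Tween-20. Coupling enzyme GAPDH (100 nM final) supplies unstable 1,3-BPG in-well.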
HEK293 tox – qHTS of GLP-1 Receptor Inverse Agonists: Cytotox Screen; AID 624418, 2012; HEK293 cAMP-luciferase reporter cells, luminescence, 24 h; 0.13% of 410,000 active; Potency, µM (doses to about 38.3 µM), for the others: at the highest dose activity change, negative = inhibition, hits mostly inhibitors;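 further: loss of luciferase light is scored as toxicity; on the % scale 0 is the no-effect control and ±100 the full control effect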
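Here, cytotoxicity is scored as loss of luminescence. The MLSMR collection was tested on cells seeded in medium containing 10% Nu serum, with a 24 hr compound exposure preceded by 12 hours of culture.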
TbPFK ATP – Tb PFK orthogonal confirmatory assay using ATP depletion (Kinase-Glo Plus) as an alternative measure of Tb PFK activity: Hit Validation | shares compounds with Tb PFK inh-1 | Potency, µM (titrated, usually from 57.5 µM), inactives show top-dose inhibition | Tb PFK enzyme, ATP depletion, Kinase-Glo Plus luminescence | AID 504636, 2011 | 47% of 1,100 active; calls by dose curve; further: nearly all actives have a fitted effect of over 60% in size
Tb PFK inh-2 – Inhibitors of T. brucei phosphofructokinase: Hit Validation. shares compounds with Tb PFK inh-1. purified T. brucei PFK, ADP-Glo luminescence, 45 min. Potency, µM (series often up to 57.5 µM), for the others: at the highest dose activity change, negative = inhibition, most hits filed as inhibitors. 41% of 1,100 active;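 further: plate controls were full PFK enzyme control for no effect and no enzyme control for full effect; nearly all actives have a fitted effect of over 60% in size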
The depositor's hits bear a star; i = inactive; ? = inconclusive; · = no result shown; [ ] = dose if it differs, or a comment. Hits are enriched below; roughly 1.8% of the tested compounds scored in any of these assays. Unless noted, the call rests on the fitted dose curve; in most records, active means well fitted curve in the direction sought with a large enough effect; inconclusive means small, poorly fitted or top-dose-only effect, or another doubt; inactive means no such curve, though single readings can be large; an effect the other way counts as inactive or inconclusive. Potency means the concentration at half of the fitted maximal effect.

SMILES | Tb PFK inh-1 | Pin1 inh | GLP1R ag | GLP1R inv ag | Tb PGK inh | HEK293 tox | TbPFK ATP | Tb PFK inh-2
Cc1[nH]c2ccccc2c1CCNCc1cccnc1 | 0.4% | -10.6% | 3.0% | -7.4% | -8.5% | -13.0% | · | ·
CCc1ccccc1N1CC(c2nc3ccccc3n2CCC2CCCCC2)CC1=O (stereo not drawn) | · | ? | · | ? | -8.7% | ? | · | ·
NC(=O)c1cc(S(=O)(=O)N2CCN(c3ccc([N+](=O)[O-])cc3)CC2)cs1 | 21.3µM* | -2.7% | -5.3% | 6.6% | -9.6% | -24.9% | 12µM* | 26.9µM*
Fc1ccc(NC(=S)Nc2ccccc2OC(F)F)cc1Cl | ? | -8.2% | -10.9% | ? | -3.7% | ? | 17.6% | -27.0%
COC(=O)c1ccc(Cl)c(NC(=O)CN2CCN(Cc3ccccc3)CC2)c1 | -0.3% | 5.9% | -7.6% | ? | -1.2% | -6.7% | · | ·
Fc1ccc(NC(=S)Nc2ccccc2N2CCOCC2)cc1Cl | ? | -0.6% | 7.5% | -9.6% | i | -7.9% | 4.7% | 3.6%
ON=C1c2ccccc2-c2ccccc21 | ? | -6.1% | -0.6% | ? | i | 2.5% | 6.6% | 5.5%
Cc1nn(Cc2ccccc2Cl)c(Cl)c1C(=O)OCC(=O)NCc1ccco1 | 0.2% | -0.3% | 5.5% | 1.3% | -7.3% | 3.4% | · | ·
Cc1ccc(C(C)C)c(OCC(=O)Nc2cc(-c3nc4ccccc4[nH]3)ccc2C)c1 | · | 1.9% | · | ? | · | ? | · | ·
O=C(OCc1cccc(C(F)(F)F)c1)c1ccc[nH]c1=O | 6.01µM* | -5.6% | 3.8% | 12.0% | -8.2% | 5.1% | 3.01µM* | 5.36µM*
N=c1n(CCO)c2ccccc2n1CCOc1ccccc1 | 23.9µM* | 0.6% | -1.8% | ? | -4.5% | -3.2% | 13.5µM* | 21.3µM*
O=c1c2ccccc2sn1-c1cc(S(=O)(=O)N2CCOCC2)ccc1N1CCCC1 | 9.53µM* | 10.8% | 10.1% | 8.8% | -7.1% | -24.4% | ? | ?
Cc1cc(C)c2c(=O)n(CC(=O)Nc3cccc(Cl)c3C)sc2n1 | 4.78µM* | -2.9% | 0.9% | 1.0% | 10.5% | -0.9% | ? | 6.01µM*
O=C(CSc1nnc(CNc2ccc(F)cc2)o1)N1CCN(C(=O)c2ccco2)CC1 | ? | -1.7% | -3.6% | -3.8% | 4.2%[11.5 µM] | -22.5% | 15.1µM* | 23.9µM*
CCCSc1cc(OC)c(CCN)cc1OC | · | · | 8.5%[110 µM] | · | · | · | · | ·
CCOC(=O)c1[nH]c2ccc(OC)cc2c1NC(=S)N1CCN(c2ccccc2OC)CC1 | 0.3% | -3.2% | 0.9% | ? | -12.8% | ? | · | ·
O=c1c(O)cccc2cc(O)c(O)c(O)c12 | 6.75µM* | · | 2.5% | 2.1% | 0.794µM* | 9.9% | 0.426µM* | 0.477µM*
CCn1c(C)c(CS(=O)(=O)c2ccccc2)[nH]c1=O | ? | 2.3% | 5.6% | 1.5% | -0.6% | -11.6% | -23.7% | ?
